Assay outcomes as filed in PubChem.
This is a sample that favours compounds with a hit; in the whole collection about 3.8% have one here.
KLK7 zymogen act – activates the human kallikrein-7 zymogen. P49862. purified proKLK7, EDANS-DABCYL substrate fluorescence; 100% is mature enzyme control, 0% vehicle. activation, % at 7 µM. hit rate 0.9% among 370,000;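 active = activation above the mean of all tested compounds plus 3 SD, computed per campaign excluding outliers beyond control limits, cut at about 13% in these data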
Target sequence (P49862 whole entry, looked up): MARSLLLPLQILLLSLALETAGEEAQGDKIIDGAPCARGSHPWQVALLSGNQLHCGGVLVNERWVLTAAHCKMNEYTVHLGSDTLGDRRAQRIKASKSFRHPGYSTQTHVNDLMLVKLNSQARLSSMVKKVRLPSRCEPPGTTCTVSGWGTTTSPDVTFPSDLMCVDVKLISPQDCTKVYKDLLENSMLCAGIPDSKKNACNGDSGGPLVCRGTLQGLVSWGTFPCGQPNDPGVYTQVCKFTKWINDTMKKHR
ADAM10 inh – inhibitors of human ADAM10. O14672. recombinant ADAM10, EDANS/DABCYL FRET peptide cleavage, 3 h. inhibition, % at 7 µM. hit rate 0.62% among 370,000. AID 720582;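 active = inhibition above a per-campaign cutoff equal to the mean of compounds falling between control-based bounds plus 3 SD, cut at about 20% in these data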;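 also: 0% = DMSO wells while the 100% control is not disclosed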
rRNA inh HTS – inhibits bacterial ribosomal RNA function over humanized ribosomes; hit rate 1.6% among 350,000; GFP signal change (wild-type ribosome), % (concentration not given with the values); E. coli WT GFP vs humanized-ribosome RFP mutants, fluorescence, 24 h; active compounds read low; DMSO median 0, no signal -100; AID 720706;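 active = significant combined selectivity score with lowered wild-type GFP, culture density cut under 30%, mutant RFP and density less affected; inactive = any of these conditions unmet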
ADAM17 inh – inhibits human ADAM17. P78536. recombinant ADAM17, EDANS/DABCYL FRET peptide cleavage. inhibition, % at 6.95 µM. hit rate 0.83% among 370,000;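 active = inhibition above the mean of compounds lying between control limits plus 3 SD, set per campaign, cut at about 8.5% in these data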;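 also: 0% = DMSO-only wells as the low control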
FGF22 binding – FGF22 (human) thermal shift binding. recombinant FGF22 thermal shift, SYPRO orange fluorescence; percent of sucrose octasulfate shift, DMSO zero. Q9HCT0. hit rate 1.5% among 340,000. AID 651658. activity (Tm shift, normalised), % at 9.99 µM;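 active = mean Tm shift, scaled 0 neutral to 100 positive control, at about 1.3% or above, every replicate too, limit read from the data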
Target sequence (Q9HCT0 whole entry, looked up): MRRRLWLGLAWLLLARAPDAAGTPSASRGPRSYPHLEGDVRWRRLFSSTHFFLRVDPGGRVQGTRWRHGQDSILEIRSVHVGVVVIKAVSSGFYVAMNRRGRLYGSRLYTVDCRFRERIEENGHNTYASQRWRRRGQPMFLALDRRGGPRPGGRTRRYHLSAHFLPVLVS
Starred values were filed as active, the others as inactive.

How did COc1cc(C(=O)NCCN2C(=O)S/C(=C\c3cccs3)C2=O)cc(OC)c1OC do in these assays?
KLK7 zymogen act: -0.2; ADAM10 inh: 3.7; rRNA inh HTS: -0.8; ADAM17 inh: -2.3; FGF22 binding: 0.3

Results for O=C(O)c1cccc2cccc(-c3c4ccc(=O)c(O)c-4oc4c(O)c(O)ccc34)c12 ?
KLK7 zymogen act: 18.8*; ADAM10 inh: -28.1; rRNA inh HTS: -22.3*; ADAM17 inh: -6.1; FGF22 binding: -0.3

Results for COc1ccccc1N1CCN(C(=O)c2ccc(CSc3ccccc3)cc2)CC1 ?
KLK7 zymogen act: 0.0; ADAM10 inh: 13.9; ADAM17 inh: 5.9

What do the screens show for `CC(C)CNC(=O)C1(C)CCCCCN1C(=O)c1csnn1` (stereo unspecified)?
KLK7 zymogen act: -0.1; ADAM10 inh: 0.8; rRNA inh HTS: 7.1; ADAM17 inh: -0.3; FGF22 binding: -0.2

Results for COCc1cc(C)nc2sc(C(=O)Nc3nccs3)c(N)c12 ?
KLK7 zymogen act: 4.0; ADAM10 inh: -76.5; rRNA inh HTS: 6.6; ADAM17 inh: -20.1; FGF22 binding: -0.1

What do the screens show for `COc1ccc(NC(=O)N(C)C[C@H]2OCCCC[C@@H](C)Oc3ccc(NC(=O)Nc4ccc(F)cc4)cc3C(=O)N([C@@H](C)CO)C[C@H]2C)cc1`?
rRNA inh HTS: -2.1; FGF22 binding: 0.2

Results for O=C(CNC(=O)c1ccc(S(=O)(=O)N2CCCC2)cc1)N/N=C/c1ccccc1 ?
KLK7 zymogen act: 0.5; ADAM10 inh: 10.1; ADAM17 inh: 0.7

Results for NS(=O)(=O)c1ccc(NC(=O)c2ccc(S(=O)(=O)N3CCCCCC3)cc2)cc1 ?
KLK7 zymogen act: 0.8; ADAM10 inh: 4.5; rRNA inh HTS: -19.8*; ADAM17 inh: 2.3; FGF22 binding: 0.1

What do the screens show for `COc1ccc(CCC(=O)NNC(=O)Nc2ccc(OC)c(OC)c2)cc1`?
KLK7 zymogen act: -0.8; ADAM10 inh: -2.7; rRNA inh HTS: 20.6; ADAM17 inh: 1.0; FGF22 binding: -0.1

What do the screens show for `COc1cccc(C(=O)Nc2nc3ccccc3s2)c1`?
KLK7 zymogen act: 0.2; ADAM10 inh: 3.6; rRNA inh HTS: -29.5*; ADAM17 inh: -2.6; FGF22 binding: 0.3

Results for COc1cccc(CNC(=O)CCC(=O)N2CCSc3ccccc32)c1OC ?
KLK7 zymogen act: 0.2; ADAM10 inh: -3.1; rRNA inh HTS: 2.8; ADAM17 inh: -6.4; FGF22 binding: 0.0

What do the screens show for `Cc1[nH]c2ccccc2c1C(C[N+](=O)[O-])c1cccc(O)c1` (stereo unspecified)?
KLK7 zymogen act: 0.6; ADAM10 inh: 7.7; rRNA inh HTS: -32.5*; ADAM17 inh: -0.4; FGF22 binding: 0.0

How did c1ccc2c(-c3csc(-c4ccncc4)n3)c[nH]c2c1 do in these assays?
KLK7 zymogen act: 0.7; ADAM10 inh: -1.0; rRNA inh HTS: -27.3*; ADAM17 inh: 0.4; FGF22 binding: -0.3

Results for O=C(Cc1ccc(Cl)c(Cl)c1)Nc1cccc2ncccc12 ?
KLK7 zymogen act: 0.8; ADAM10 inh: -6.5; rRNA inh HTS: -13.8; ADAM17 inh: -6.0; FGF22 binding: 43.0*

How did COc1cccc(S(=O)(=O)N[C@@H]2C=C[C@H](CC(=O)NCc3ccccc3)O[C@@H]2CO)c1 do in these assays?
rRNA inh HTS: 1.5

Results for CN(C)c1cccc(C(=O)Nc2ccc3nc4n(c(=O)c3c2)CCCCC4)c1 ?
KLK7 zymogen act: 0.9; ADAM10 inh: -3.7; rRNA inh HTS: -25.6*; ADAM17 inh: 0.8; FGF22 binding: 0.3

What do the screens show for `O=C(Nc1cccc(F)c1)c1ccc(-c2ccccc2C(F)(F)F)o1`?
KLK7 zymogen act: 0.4; ADAM10 inh: 14.8; rRNA inh HTS: -12.2; ADAM17 inh: 6.6; FGF22 binding: 0.1

How did COc1cc(/C=C/C(=O)NCCc2ccc(S(N)(=O)=O)cc2)ccc1OCC#N do in these assays?
KLK7 zymogen act: 1.3; ADAM10 inh: -21.6; rRNA inh HTS: -25.8*; ADAM17 inh: -11.9; FGF22 binding: 0.2

How did O=C(CN1C(=O)NC2(CCCc3ccccc32)C1=O)c1ccccc1F (stereo unspecified) do in these assays?
KLK7 zymogen act: -0.6; ADAM10 inh: -8.7; rRNA inh HTS: -34.8*; ADAM17 inh: -3.6; FGF22 binding: -0.1

What do the screens show for `Cc1ccc(S(=O)(=O)N(C)C[C@H]2OCCCC[C@@H](C)Oc3ccc(NS(=O)(=O)c4cccs4)cc3C(=O)N([C@@H](C)CO)C[C@H]2C)cc1`?
rRNA inh HTS: -4.8; FGF22 binding: -0.5

Results for COc1ccccc1-c1nnc(SCC(=O)NC2CC2)n1C ?
KLK7 zymogen act: 0.5; ADAM10 inh: -3.6; rRNA inh HTS: 2.2; ADAM17 inh: 1.7; FGF22 binding: -0.4
